# Data as given in PubChem BioAssay AID1347087 (National Center for Advancing Translational Sciences (NCATS), 2019).
# Where “and” joins values, the source holds several entries; their conditions need not be identical. Equal entries are not always repeated. Records with an inconclusive call do not appear. Values without a mark were called inactive. Calls of active or inactive are those of the source. Calls come from the whole dose curve.
# Assay: qHTS for Inhibitors of the Functional Ribonucleoprotein Complex (vRNP) of Lassa (LASV) Arenavirus: LASV Confirmatory Screen - GLuc reporter signal
# Conditions: LASV minigenome vRNP, Gaussia luciferase reporter; series mostly up to 53.9 µM; activity, negative = inhibition: at the top concentration
SMILES,"activity, negative = inhibition",Potency
CCOC(=O)OCC/C(SC(=O)OCC)=C(\C)N(C=O)Cc1cnc(C)nc1N,-20.6%,
Cc1cccc(-c2[nH]c(C(C)(C)C)nc2-c2ccc3c(c2)OCO3)n1,,3.43 µM (active)
CCC1OC2(C)C(O)C(/C=C/C=C/C=C/c3oc(=O)cc(OC)c3C)OC1(C)C2OC(C)=O (stereo unspecified),,0.137 µM (active)
COC(=O)c1nc(Cl)c(Cl)nc1N,,4.85 µM (active)
FC(F)(F)c1ccc(C=Cc2nc(COc3ccc(CCCCn4ccnn4)cc3)co2)cc1,,0.0153 µM (active)
O=C1Cc2cc(CCN3CCN(c4nsc5ccccc45)CC3)c(Cl)cc2N1,,2.17 µM (active) and 3.43 µM (active)
COc1ccc2c(c1OC)CN1CCc3cc4c(cc3C1C2)OCO4 (stereo unspecified),,21.7 µM (active)
S=C(NCc1ccc2c(c1)OCO2)N1CCN(c2ncnc3c2oc2ccccc23)CC1,,1.77 µM (active)
Cc1cc2c(C(C)C)c(O)c(O)c(C=O)c2c(O)c1-c1c(C)cc2c(C(C)C)c(O)c(O)c(C=O)c2c1O,,9.68 µM (active)
CCCCC[C@H](O)/C=C/C=C/C/C=C\CCCC(=O)O,4.46% [at 0.666 µM],
CC(=O)[C@H]1CC[C@H]2[C@@H]3CCC4=CC(=O)CC[C@]4(C)[C@H]3CC[C@]12C,,21.7 µM (active)
COc1cccc(-c2ccc(NC(=O)C3=C(C(=O)O)CCC3)c(F)c2)c1,,6.85 µM (active)
CCC[C@H](N[C@@H](C)C(=O)N1[C@@H]2CCCC[C@H]2C[C@H]1C(=O)O)C(=O)OCC,10.2%,
CCCCCC[C@H]1C(=O)O[C@H](C)[C@H](NC(=O)c2cccc(NC=O)c2O)C(=O)O[C@@H](C)[C@@H]1OC(=O)CC(C)C,,0.0306 µM (active)
CC1OC(=O)[C@@H](C(C)C)NC(=O)C(C(C)C)OC(=O)[C@H](C(C)C)NC(=O)C(C)OC(=O)[C@@H](C(C)C)NC(=O)C(C(C)C)OC(=O)[C@H](C(C)C)NC(=O)C(C)OC(=O)[C@@H](C(C)C)NC(=O)C(C(C)C)OC(=O)[C@H](C(C)C)NC1=O (stereo partly specified),,0.153 µM (active)
N#CC(=C(\N)Sc1ccccc1N)/C(C#N)=C(/N)Sc1ccccc1N,,0.0685 µM (active)
CC(O)(P(=O)(O)O)P(=O)(O)O,-2.68%,
O=C(CCCN1CCN(c2ccc(F)cc2)CC1)NC1c2ccccc2CSc2ccccc21 (stereo unspecified),-7.57%,
Cc1ccc2c(c1)C1CN(C)CCC1N2 (stereo unspecified),-9.24% [at 19.4 µM],
CNCCCC1c2ccccc2C=Cc2ccccc21,,30.6 µM (active)
CCN(CC)C(=O)N[C@@H]1C=C2c3cccc4[nH]cc(c34)C[C@@H]2N(C)C1,-9.43%,
Nc1ccc([N+](=O)[O-])cc1O,,0.396 µM (active)
Clc1nccc2c1ccc1ccccc12,-9.94%,
Fc1ccc(CNc2ncnc3ccc(F)cc23)cc1,,6.85 µM (active)
CCc1cncnc1N1CCN(Cc2nc3ccc(C(F)(F)F)cc3[nH]2)CC1,,3.95 µM (active)
CC(C)=CCC/C(C)=C/CC/C(C)=C/CC[C@]1(C)CCc2c(C)c(O)c(C)c(C)c2O1,-9.56% [at 6 µM],
